# Source: PubChem BioAssay (EPA / NIEHS)
# Records with an inconclusive call do not appear. Active and inactive are the calls of the source. How the source made its calls, unless noted: active means hit-call score of the fitted dose curve at least 0.9, where 1 is the maximum; inactive means score below 0.9.
# Key:
# [1] = BSK_LPS_PGE2: BioMAP Diversity Plus: LPS Assay for Prostaglandin E2 (PGE2) Biomarker Activity (AID 2283082); conditions: primary human HUVEC with PBMC; actives raise or lower the signal;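 on AC50: secreted prostaglandin E2 measured by ELISA in LPS-stimulated co-culture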
# Outline: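 Endpoint derived from bidirectional curve fitting versus DMSO of ELISA-measured PGE2 in LPS-stimulated human primary vascular co-culture (HUVEC with PBMC) harvested at 24 h.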
# [2] = read-out: Macrophage colony-stimulating factor (MCSF), CSF1 (gene 1435); assay: BSK_LPS_MCSF: BioMAP Diversity Plus: LPS Assay for Macrophage colony-stimulating factor (MCSF) Biomarker Activity (AID 2283083); conditions: primary human HUVEC with PBMC; actives raise or lower the signal
# Outline: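 HUVEC + PBMC co-culture (human primary), 24 h post-dose; M-CSF by ELISA; gain/loss of signal fitted bidirectionally vs DMSO baseline.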
# [3] = read-out: Tissue Factor, F3 (gene 2152); assay: BSK_LPS_TissueFactor: BioMAP Diversity Plus: LPS Assay for Tissue Factor Biomarker Activity (AID 2283084); conditions: primary human HUVEC with PBMC; actives raise or lower the signal
# Outline: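 HUVEC/PBMC co-culture, LPS-activated; CD142 ELISA read 24 h post-dose; bidirectional curve fit vs DMSO negative control.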
# CD38, CD38 (gene 952) = assay: BSK_SAg_CD38: BioMAP Diversity Plus: SAg Assay for CD38 Biomarker Activity (AID 2283087); conditions: primary human HUVEC with PBMC; actives raise or lower the signal
# Outline: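 Fluorescence ELISA of cell-surface CD38 served as the read-out, with either increase or decrease fitted against DMSO controls. Cells were a human umbilical vein endothelium plus PBMC co-culture under SEB/TSST-1 stimulation, measured 24 h after dosing.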
# CD40, CD40 (gene 958) = assay: BSK_SAg_CD40: BioMAP Diversity Plus: SAg Assay for CD40 Biomarker Activity (AID 2283088); conditions: primary human HUVEC with PBMC; actives raise or lower the signal
# Outline: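 HUVEC/PBMC co-culture, 24 h post-dose; CD40 by ELISA, fluorescence intensity; bidirectional fit vs DMSO negative control.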
# CD69, CD69 (gene 969) = assay: BSK_SAg_CD69: BioMAP Diversity Plus: SAg Assay for CD69 Biomarker Activity (AID 2283089); conditions: primary human HUVEC with PBMC; actives raise or lower the signal;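 on AC50: cell surface CD69 protein quantified by ELISA with fluorescence detection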
# Outline: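 Values derive from bidirectional fitting relative to DMSO vehicle. Cells: umbilical vein endothelium plus peripheral blood mononuclear cells, treated 24 h before fluorescent ELISA for CD69.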
# [4] = read-out: Monocyte Chemoattractant Protein-1 (MCP1), CCL2 (gene 6347); assay: BSK_SAg_MCP1: BioMAP Diversity Plus: SAg Assay for Monocyte Chemoattractant Protein-1 (MCP1) Biomarker Activity (AID 2283090); conditions: primary human HUVEC with PBMC; actives raise or lower the signal
# Outline: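 MCP-1 levels in the endothelial–PBMC SAg co-culture were quantified by ELISA at 24 h post-dosing; both increases and decreases versus DMSO scored. Cytotoxicity monitored by SRB total protein in parallel cultures.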
# [5] = read-out: E-selectin (Homo sapiens) (UniProt P16581); assay: BSK_SAg_Eselectin: BioMAP Diversity Plus: SAg Assay for Eselectin Biomarker Activity (AID 2283091); conditions: primary human HUVEC with PBMC; actives raise or lower the signal
# Outline: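 E-selectin ELISA readout at 24 h post-dosing in human umbilical vein endothelial cell/PBMC co-culture; gain or loss of signal fitted relative to DMSO baseline.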
# [6] = BSK_SAg_PBMCCytotoxicity: PBMC Cytotoxicity Assessment in the BioMAP Diversity Plus: SAg Assay (AID 2283093); conditions: primary human HUVEC with PBMC;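 further: PBMC viability measured as Alamar Blue reduction fluorescence at 546/580 nm; fitted both ways against DMSO so a hit may be loss or gain of signal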;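 on AC50: PBMC superantigen activated with SEB plus TSST-1 one hour after compound addition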
# Outline: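 Human umbilical vein endothelial cells co-cultured with PBMC; PBMC (75,000/well) pre-treated with compound 1 h, then activated with SEB and TSST-1 (20 ng/mL final each) for 90 h. Alamar Blue added 6 h, fluorescence 546/580 nm; bidirectional fit versus DMSO.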
# [7] = read-out: Interleukin-8 (IL8), CXCL8 (gene 3576); assay: BSK_SAg_IL8: BioMAP Diversity Plus: SAg Assay for Interleukin-8 (IL8) Biomarker Activity (AID 2283094); conditions: primary human HUVEC with PBMC; actives raise or lower the signal
# Outline: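 In this co-culture of human umbilical vein endothelium with peripheral blood mononuclear cells, IL-8 is assayed by ELISA at 24 h. DMSO serves as baseline for bidirectional curve fitting.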
# [8] = BSK_SAg_Proliferation: Cell Proliferation Assessment in the BioMAP Diversity Plus: SAg Assay (AID 2283095); conditions: primary human HUVEC with PBMC;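 further: relative cell number as total protein by SRB absorbance in sub-confluent culture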
# Outline: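 Readout is SRB-stained protein (560 nm) in a primary human HUVEC and PBMC co-culture; sub-confluent cultures are read at 96 h. Activity is fitted bidirectionally using DMSO as baseline.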
# [9] = BSK_SAg_SRB: Viability Assessment in the BioMAP Diversity Plus: SAg Assay (AID 2283096); conditions: primary human HUVEC with PBMC;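 further: cells read one day after compound addition; hits may be either gain or loss of signal compared with DMSO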
# Outline: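 Endothelial/PBMC primary human co-culture; compound 24 h; fix 10% TCA, stain 0.1% SRB, A560; protein content as cytotoxicity proxy; bidirectional curve fit, DMSO = baseline.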
# [10] = read-out: Monokine induced gamma interferon (MIG), CXCL9 (gene 4283); assay: BSK_SAg_MIG: BioMAP Diversity Plus: SAg Assay for Monokine induced gamma interferon (MIG) Biomarker Activity (AID 2283092); conditions: primary human HUVEC with PBMC; actives raise or lower the signal
# Outline: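 Values reflect bidirectional fitting of ELISA-measured MIG against DMSO vehicle, taken 24 h after dosing of a co-culture of human umbilical vein endothelial cells and peripheral blood mononuclear cells.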
# [11] = read-out: Vascular cell adhesion molecule 1 (VCAM1), VCAM1 (gene 7412); assay: BSK_LPS_VCAM1: BioMAP Diversity Plus: LPS Assay for Vascular cell adhesion molecule 1 (VCAM1) Biomarker Activity (AID 2283086); conditions: primary human HUVEC with PBMC; actives raise or lower the signal
# Outline: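 Primary human vascular co-culture (umbilical vein endothelium plus PBMC) stimulated with LPS received chemical; 24 h later VCAM-1 was read by ELISA. Overt cytotoxicity was assessed by sulforhodamine B staining of parallel cultures at the same time point.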
# [12] = target: human CYP2B6, CYP2B6 (gene 1555) (UniProt P20813); assay: NVS_ADME_hCYP2B6: NovaScreen (NVS) CYP450-related Enzyme Activity (ADME) Assay for human CYP2B6 (AID 2283101; active means hit-call score of the fitted dose curve at least 0.9, where 1 is the maximum)
# Outline: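 Compounds were first screened in duplicate at 10 uM against recombinant enzyme, with the fluorescent product measured after 1 hour. Active compounds were retested over a concentration series. Loss of fluorescence versus acetonitrile control was scored as reduced enzyme activity.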
# [13] = target: human CYP1A2, CYP1A2 (gene 1544) (UniProt P05177); assay: NVS_ADME_hCYP1A2: NovaScreen (NVS) CYP450-related Enzyme Activity (ADME) Assay for human CYP1A2 (AID 2283102; active means hit-call score of the fitted dose curve at least 0.9, where 1 is the maximum)
# Outline: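 Fluorescence-intensity enzyme activity read-out, taken 0.5 h post-dosing, using insect-cell-derived recombinant CYP1A2 and specific fluorescent substrate. Acetonitrile served as negative control/baseline. Single-concentration duplicate screen at 10 uM, then concentration-response follow-up.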
# Chain of E-selectin (Homo sapiens) (P16581 whole entry, looked up): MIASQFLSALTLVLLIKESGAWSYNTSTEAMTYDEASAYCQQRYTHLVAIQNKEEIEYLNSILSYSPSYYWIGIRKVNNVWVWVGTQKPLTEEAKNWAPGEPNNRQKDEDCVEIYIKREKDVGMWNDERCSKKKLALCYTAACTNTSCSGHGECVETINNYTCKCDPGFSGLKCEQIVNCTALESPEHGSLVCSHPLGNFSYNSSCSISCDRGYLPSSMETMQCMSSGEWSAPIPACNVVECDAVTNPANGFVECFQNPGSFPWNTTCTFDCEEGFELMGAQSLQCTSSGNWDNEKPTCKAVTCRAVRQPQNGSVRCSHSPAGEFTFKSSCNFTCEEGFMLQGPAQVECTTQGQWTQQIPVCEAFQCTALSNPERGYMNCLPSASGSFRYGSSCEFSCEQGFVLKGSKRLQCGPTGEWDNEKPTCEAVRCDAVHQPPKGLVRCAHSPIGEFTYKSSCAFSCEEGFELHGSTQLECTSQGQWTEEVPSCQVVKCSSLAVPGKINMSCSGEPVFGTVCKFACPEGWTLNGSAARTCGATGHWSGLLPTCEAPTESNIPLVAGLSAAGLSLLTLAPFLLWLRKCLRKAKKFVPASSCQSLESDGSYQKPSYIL
# Chain of human CYP2B6, CYP2B6 (gene 1555) (P20813 whole entry, looked up): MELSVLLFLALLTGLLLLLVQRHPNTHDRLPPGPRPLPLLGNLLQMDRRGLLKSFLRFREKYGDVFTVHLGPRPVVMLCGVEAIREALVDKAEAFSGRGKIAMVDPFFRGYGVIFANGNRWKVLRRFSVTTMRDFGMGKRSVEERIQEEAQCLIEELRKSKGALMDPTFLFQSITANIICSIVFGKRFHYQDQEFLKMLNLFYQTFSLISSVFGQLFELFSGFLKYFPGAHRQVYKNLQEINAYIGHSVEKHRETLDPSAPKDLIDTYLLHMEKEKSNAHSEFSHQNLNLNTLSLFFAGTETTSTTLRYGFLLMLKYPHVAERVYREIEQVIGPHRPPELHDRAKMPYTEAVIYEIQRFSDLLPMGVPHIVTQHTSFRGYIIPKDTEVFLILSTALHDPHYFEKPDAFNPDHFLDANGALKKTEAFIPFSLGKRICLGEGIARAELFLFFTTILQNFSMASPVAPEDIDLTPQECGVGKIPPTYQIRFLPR
# Chain of human CYP1A2, CYP1A2 (gene 1544) (P05177 whole entry, looked up): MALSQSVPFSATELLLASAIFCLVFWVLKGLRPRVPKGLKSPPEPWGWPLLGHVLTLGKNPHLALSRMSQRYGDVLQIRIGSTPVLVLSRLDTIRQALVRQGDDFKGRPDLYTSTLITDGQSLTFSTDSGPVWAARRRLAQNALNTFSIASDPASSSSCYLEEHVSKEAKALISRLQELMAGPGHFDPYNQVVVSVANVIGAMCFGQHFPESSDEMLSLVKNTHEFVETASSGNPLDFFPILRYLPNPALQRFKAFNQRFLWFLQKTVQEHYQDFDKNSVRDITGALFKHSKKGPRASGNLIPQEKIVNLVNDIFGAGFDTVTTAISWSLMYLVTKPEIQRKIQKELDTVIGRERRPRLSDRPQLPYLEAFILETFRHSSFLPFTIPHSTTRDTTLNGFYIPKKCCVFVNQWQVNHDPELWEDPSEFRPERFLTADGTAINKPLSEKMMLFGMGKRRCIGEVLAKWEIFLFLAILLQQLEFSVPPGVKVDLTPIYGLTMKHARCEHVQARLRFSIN
compound,measurement,setting,value
CC(=O)Oc1ccccc1C(=O)O,AC50,[1],3.25 µM (active)
same,outcome,[2],inactive
same,outcome,[3],inactive
same,outcome,"CD38, CD38 (gene 952)",inactive
same,outcome,"CD40, CD40 (gene 958)",inactive
same,outcome,"CD69, CD69 (gene 969)",inactive
same,outcome,[4],inactive
same,outcome,[5],inactive
same,outcome,[6],inactive
same,outcome,[7],inactive
same,outcome,[8],inactive
same,outcome,[9],inactive
COc1ccc(C)cc1N,outcome,[1],inactive
same,outcome,[2],inactive
same,outcome,[3],inactive
same,outcome,"CD38, CD38 (gene 952)",inactive
same,outcome,"CD40, CD40 (gene 958)",inactive
same,outcome,"CD69, CD69 (gene 969)",inactive
same,outcome,[4],inactive
same,outcome,[5],inactive
same,outcome,[10],inactive
same,outcome,[6],inactive
same,outcome,[8],inactive
same,outcome,[9],inactive
CNCc1cc(F)ccc1Oc1ccc(Cl)c(Cl)c1,outcome,[1],inactive
same,outcome,[2],inactive
same,outcome,[3],inactive
same,outcome,[11],inactive
same,AC50,"CD38, CD38 (gene 952)",28.5 µM (active)
same,AC50,"CD40, CD40 (gene 958)",36.5 µM (active)
same,AC50,"CD69, CD69 (gene 969)",26.3 µM (active)
same,AC50,[4],26.4 µM (active)
same,AC50,[5],20 µM (active)
same,AC50,[6],25.7 µM (active)
same,AC50,[7],20 µM (active)
Cc1cccc(C)c1O,AC50,[1],4.8 µM (active)
same,outcome,[2],inactive
same,outcome,[3],inactive
same,outcome,"CD38, CD38 (gene 952)",inactive
same,outcome,"CD40, CD40 (gene 958)",inactive
same,outcome,"CD69, CD69 (gene 969)",inactive
same,outcome,[4],inactive
same,outcome,[5],inactive
same,outcome,[10],inactive
same,outcome,[6],inactive
same,outcome,[7],inactive
same,outcome,[9],inactive
CCCCCCCCCCC,outcome,[1],inactive
same,outcome,[2],inactive
same,outcome,[3],inactive
same,outcome,[11],inactive
same,outcome,"CD38, CD38 (gene 952)",inactive
same,outcome,"CD40, CD40 (gene 958)",inactive
same,outcome,"CD69, CD69 (gene 969)",inactive
same,outcome,[4],inactive
same,outcome,[5],inactive
same,outcome,[6],inactive
same,outcome,[7],inactive
same,outcome,[9],inactive
COc1cc(C=O)ccc1O,outcome,[1],inactive
same,outcome,[2],inactive
same,outcome,[3],inactive
same,outcome,"CD38, CD38 (gene 952)",inactive
same,outcome,"CD40, CD40 (gene 958)",inactive
same,outcome,"CD69, CD69 (gene 969)",inactive
same,outcome,[4],inactive
same,outcome,[5],inactive
same,outcome,[6],inactive
CCOC(=O)CCC(=O)OCC,outcome,[1],inactive
same,outcome,[2],inactive
same,outcome,[3],inactive
same,outcome,"CD38, CD38 (gene 952)",inactive
same,outcome,"CD40, CD40 (gene 958)",inactive
same,outcome,"CD69, CD69 (gene 969)",inactive
same,outcome,[4],inactive
same,outcome,[5],inactive
same,outcome,[10],inactive
same,outcome,[6],inactive
same,outcome,[8],inactive
same,outcome,[9],inactive
same,outcome,[12],inactive
same,outcome,[13],inactive
C[Si]1(C)O[Si](C)(C)O[Si](C)(C)O[Si](C)(C)O1,outcome,[1],inactive
same,outcome,[2],inactive
same,outcome,[3],inactive
same,outcome,"CD38, CD38 (gene 952)",inactive
same,outcome,"CD40, CD40 (gene 958)",inactive
same,outcome,"CD69, CD69 (gene 969)",inactive
same,outcome,[4],inactive
same,outcome,[5],inactive
same,outcome,[6],inactive
same,outcome,[7],inactive
same,outcome,[8],inactive
same,outcome,[9],inactive
Cc1ccccc1Cl,outcome,[1],inactive
same,outcome,[2],inactive
same,outcome,[3],inactive
same,outcome,[11],inactive
same,outcome,"CD38, CD38 (gene 952)",inactive
same,outcome,"CD40, CD40 (gene 958)",inactive
same,outcome,"CD69, CD69 (gene 969)",inactive
same,outcome,[4],inactive
same,outcome,[5],inactive
same,outcome,[6],inactive
same,outcome,[7],inactive
same,outcome,[9],inactive
CCCCCC(=O)O,outcome,[1],inactive
same,outcome,[2],inactive
same,outcome,[3],inactive
same,outcome,"CD38, CD38 (gene 952)",inactive
same,outcome,"CD40, CD40 (gene 958)",inactive
same,outcome,"CD69, CD69 (gene 969)",inactive
same,outcome,[4],inactive
same,outcome,[5],inactive
same,outcome,[10],inactive
same,outcome,[6],inactive
Cc1cccc([N+](=O)[O-])c1C,outcome,[1],inactive
same,outcome,[2],inactive
same,outcome,[3],inactive
same,outcome,[11],inactive
same,outcome,"CD38, CD38 (gene 952)",inactive
same,outcome,"CD40, CD40 (gene 958)",inactive
same,outcome,"CD69, CD69 (gene 969)",inactive
same,outcome,[4],inactive
same,outcome,[5],inactive
same,outcome,[6],inactive
same,outcome,[9],inactive
Cc1cc(NC(=O)C(=O)O)cc(C)c1Oc1ccc(O)c2c1CCC2,outcome,[1],inactive
same,outcome,[2],inactive
same,outcome,[3],inactive
same,outcome,[11],inactive
same,outcome,"CD38, CD38 (gene 952)",inactive
same,outcome,"CD40, CD40 (gene 958)",inactive
same,outcome,"CD69, CD69 (gene 969)",inactive
same,outcome,[4],inactive
same,outcome,[5],inactive
same,outcome,[6],inactive
same,outcome,[8],inactive
NCCO,outcome,[1],inactive
same,outcome,[2],inactive
same,outcome,[3],inactive
same,outcome,"CD38, CD38 (gene 952)",inactive
same,outcome,"CD40, CD40 (gene 958)",inactive
same,outcome,"CD69, CD69 (gene 969)",inactive
same,outcome,[4],inactive
same,outcome,[5],inactive
same,outcome,[10],inactive
same,outcome,[6],inactive
same,outcome,[7],inactive
